Compound activity (PubChem BioAssay)
NPR1 activator – GC-A (human) enzyme activation. actives 0.14% (n = 370,000). activation, % at 10 µM. P16066. AID 1671463. HEK293 GC-A cells, cGMP TR-FRET, EC30 ANP; 0% at EC30 ANP, 100% saturating ANP; in the data active = activation above about 40%
GC-B act – GC-B (human) receptor activation | HEK293-GC-B cells, CNP EC30, cGMP TR-FRET; 0% at EC30 CNP, 100% saturating CNP | activation, % at 10 µM | P20594 | AID 1920062 | actives 0.11% (n = 370,000);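 active = activation at 10 µM reaching about 35% in either raw or pattern-adjusted values, limit read from the data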
NadD inh – NadD (S. aureus) enzyme inhibition; purified NadD enzyme, colorimetric absorbance read-out; inhibition, % at 20 µM; actives 0.78% (n = 360,000); AID 602399; in the data active = inhibition above about 26%
Neddylation inh – blocks human cullin neddylation | inhibition, % at 25 µM | P61081+Q13564 | AID 651699 | actives 0.58% (n = 360,000) | TR-FRET cullin neddylation, biochemical; in the data active = inhibition above about 36%
Target sequence (P61081 whole entry, looked up): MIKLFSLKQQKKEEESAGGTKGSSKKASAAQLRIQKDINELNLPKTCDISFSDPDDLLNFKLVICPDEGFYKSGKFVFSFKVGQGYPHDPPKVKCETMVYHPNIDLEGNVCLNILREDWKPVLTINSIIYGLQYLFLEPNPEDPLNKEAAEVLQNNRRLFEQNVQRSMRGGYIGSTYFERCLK
Target sequence (Q13564 whole entry, looked up): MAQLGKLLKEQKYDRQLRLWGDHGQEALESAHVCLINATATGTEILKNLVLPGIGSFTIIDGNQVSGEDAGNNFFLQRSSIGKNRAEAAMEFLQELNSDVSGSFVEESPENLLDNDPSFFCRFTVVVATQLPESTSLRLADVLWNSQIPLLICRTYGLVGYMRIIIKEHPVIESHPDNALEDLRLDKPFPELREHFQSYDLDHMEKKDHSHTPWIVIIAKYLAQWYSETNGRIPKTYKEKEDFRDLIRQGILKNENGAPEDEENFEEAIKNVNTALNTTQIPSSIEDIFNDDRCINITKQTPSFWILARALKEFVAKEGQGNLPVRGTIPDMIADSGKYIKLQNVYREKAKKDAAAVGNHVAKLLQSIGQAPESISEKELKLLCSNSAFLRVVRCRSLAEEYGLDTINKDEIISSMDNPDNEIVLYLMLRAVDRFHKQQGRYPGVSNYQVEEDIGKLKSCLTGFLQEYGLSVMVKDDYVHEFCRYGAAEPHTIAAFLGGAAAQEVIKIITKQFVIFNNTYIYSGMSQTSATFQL
Neddyl conf – cullin neddylation inhibition, confirmation; shares compounds with Neddylation inh; calls only at 25 µM; TR-FRET cullin neddylation biochemical assay; actives 13% (n = 1,800); in the data active = inhibition above about 40%;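 also: neddylation substrate is the cullin 1 ring ligase complex with SKP2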
Of the large screens only hits and unclear results are named; the others gave an inactive call (follow-up assays come after a bar, where shown). Rows were chosen to be rich in hits. Some 1.5% of all compounds tested hit in one or more screens of this group.

CS(=O)(=O)Nc1ccc(C2=NN(C(=O)c3ccco3)C(c3ccccc3F)C2)cc1 (configuration not stated)	Neddylation inh 48 | Neddyl conf inactive
COc1ccc(/C=C2\SC(=S)N(CCC(=O)Nc3ccc(O)cc3)C2=O)cc1	none
N=c1c(C(=O)NCc2ccco2)cc2c(=O)n3ccccc3nc2n1CCc1ccccc1	none (not shown: Neddylation inh)
CCC(=O)Nc1c(-c2ccc(C)cc2)nc2ccc(C)cn12	Neddylation inh 47 | Neddyl conf inactive
CO[C@H]([C@H](C)/C=C/N(C)C=O)[C@@H](C)C(=O)CC[C@H](C)[C@H](O)[C@H](C)[C@H]1OC(=O)/C=C/C(C)=C/C[C@H](O)C[C@@H]2C=CC[C@@H](C[C@H](OC)[C@@H](C)[C@@H](OC)C[C@@H](OC)[C@@H]1C)O2	none (no result: NadD inh, Neddylation inh)
COC(=O)c1cc(S(=O)(=O)N2CCN(c3cccc(C(F)(F)F)c3)CC2)cn1C	none (no result: NadD inh, Neddylation inh)
C=C1CCN(C(CC(C)C)C(=O)OC)S(=O)(=O)c2ccccc21 (configuration not stated)	none
CCOCCCn1c(=N)c(C(N)=S)cc2c(=O)n3cccc(C)c3nc21	none (not shown: Neddylation inh)
CC(C)NC(=O)N[C@@H]1C[C@@H]2O[C@@H](CO)CC[C@@H]2O[C@@H]1CCc1ccc(-c2ccc(F)cc2)cc1	none (no result: NadD inh, Neddylation inh)
N#Cc1c(NCCN)nc(NCc2ccccc2)c2c1CCN(Cc1ccccc1)C2	NadD inh 30 (not shown: NPR1 activator, GC-B act, Neddylation inh)
CCC(=O)NC(=S)NNC(=O)c1ccc(O)cc1	GC-B act 85
COC(=O)c1ccc2nc(-c3ccc(F)cc3)c(Cc3ccccc3OC)n2c1	Neddylation inh 53 | Neddyl conf inactive
CC(NC(=O)/C(C#N)=C/c1ccc(Cl)c([N+](=O)[O-])c1)c1ccccc1 (configuration not stated)	NPR1 activator 55 (no result: NadD inh, Neddylation inh)
COc1ccc(-c2nc3cc(C)c(Br)c(C)n3c2Cc2ccccc2C(F)(F)F)cc1OC	none
CCOC(=O)c1nn(-c2ccccc2C)c2nc(CC(C)C)c(C#N)c(=O)n12	Neddylation inh 40 | Neddyl conf inactive
Cc1ccc(-c2cc(C(F)F)nc(S(C)(=O)=O)n2)cc1	NPR1 activator 74
Cc1ccc(-n2nnnc2-c2cccs2)cc1[N+](=O)[O-]	Neddylation inh 51 | Neddyl conf inactive
NC(=S)Nc1cccc2cccnc12	none
CC(NC(=O)C1=CC=CN2CCS(=O)(=O)N=C12)c1ccc(Cl)c(Cl)c1 (configuration not stated)	Neddylation inh 44 | Neddyl conf active
COc1ccc(-c2nc3ccc(C(=O)NCCCN4CCOCC4)cc3nc2-c2ccc(OC)cc2)cc1	Neddylation inh 46 | Neddyl conf inactive
Cc1ccc(-c2csc(N3CCN(c4ccc5nc(-c6ccncc6)n(CCN6CCCCC6)c5c4)CC3)n2)cc1	none (no result: NPR1 activator, GC-B act)
COc1ccc(C2C3=C(CC(C)(C)CC3=O)Nc3cc4c(cc32)OCO4)cc1 (configuration not stated)	none (not shown: Neddylation inh)
Cc1cccc(Cc2cnc(NC(=O)CN3C(=O)/C(=C/c4ccccc4)SC3=S)s2)c1	NadD inh 31
Cc1nc2ccccc2c(=O)n1CCCN1CCOCC1	Neddylation inh 43 | Neddyl conf inactive
CCOc1cc(/C=C(\CC(=O)O)c2nc3ccccc3s2)ccc1OC	none
CC1=Nc2cccc3cccc(c23)N1	none
COc1ccc(C2NC3=C(CCC3)C3(C#N)C(OC)(OC)N=C(N)C23C#N)cc1 (configuration not stated)	Neddylation inh 39 (no result: NPR1 activator, GC-B act) | Neddyl conf inactive
COc1cc(C=Nn2c(-c3ccccc3F)n[nH]c2=S)ccc1OCc1ccccc1	none (no result: NadD inh, Neddylation inh)
Cc1cc(/C=N/NC(=O)c2ccncc2)c(C)n1-c1ccccc1	none
CCOC(=O)c1nn(-c2ccc(OCC)cc2)c2nc(CC(C)C)c(C#N)c(=O)n12	none (not shown: Neddylation inh)
Cc1ccc(S(=O)(=O)Nc2nc3ccccc3nc2NCC2CCCO2)cc1C (configuration not stated)	Neddylation inh 39 | Neddyl conf inactive
COC(=O)CSc1nnc(-c2ccc(NS(=O)(=O)c3ccc(Cl)s3)cc2)o1	none (no result: NadD inh, Neddylation inh)
COc1ccc(C(=O)Nn2c(SCC(=O)c3ccccc3)nc3ccccc3c2=O)cc1	none
COC(=O)[C@]1(CNC(=O)NCCc2ccc(OC)c(OC)c2)CC(=O)N(C)[C@@H]1c1ccccc1	none (no result: NadD inh, Neddylation inh)
Cc1ccc(S(=O)(=O)c2ccc([N+](=O)[O-])cn2)cc1	none
COc1ccc(OC)c(S(=O)(=O)NCC2CCN(C(=O)C(=O)c3cc4ccccc4o3)CC2)c1	none (no result: NadD inh, Neddylation inh)
Nc1cccc2c(=O)[nH][nH]c(=O)c12	Neddylation inh 48 | Neddyl conf active
N#Cc1nc(-c2ccccc2F)oc1NCCc1ccccn1	Neddylation inh 39 | Neddyl conf inactive
CCCCN(C)C(=O)CSc1nnc(-c2cccnc2)n1C1CCCCC1	none (no result: NadD inh, Neddylation inh)
N#CCn1c2ccccc2c2nc3ccccc3nc21	Neddylation inh 45 | Neddyl conf inactive
Cc1nc2cc(F)ccc2n1C1CCN(C(=O)c2c(F)cccc2F)CC1	Neddylation inh 45 | Neddyl conf inactive
COc1ccc(-c2cc(C(=O)N(C)CC(=O)Nc3ccccc3Br)c3ccccc3n2)cc1OC	Neddylation inh 47 | Neddyl conf active
COc1ccc(C2C3=C(CC(C)(C)CC3=O)Nc3c2c(=O)[nH]c2nc(C)nn32)cc1 (configuration not stated)	Neddylation inh 47 | Neddyl conf active
O=S(=O)(c1ccc(Oc2ncnc3scc(-c4ccccc4)c23)cc1)N1CCOCC1	none
COc1cc(OC)cc(-c2oc3cccnc3c2C#CCCO)c1	Neddylation inh 37 | Neddyl conf active
Cc1ccccc1OC1=NS(=O)(=O)c2ccccc21	none
CCCc1cc(=O)n2[nH]c(-c3cc(OC)c(OC)c(OC)c3)nc2n1	Neddylation inh 39 | Neddyl conf inactive
Cc1cc(NS(=O)(=O)c2ccc(NC(=O)CSc3nnc(-c4ccco4)n3-c3ccc(Cl)cc3)cc2)nc(C)n1	none (no result: NadD inh, Neddylation inh)
CCCN(CCC)CCNC(=O)c1cc2c(=O)n(C)c3ccccc3c2n1C	Neddylation inh 44
COc1ccc(/C=N/NC(=O)c2ccccc2O)cc1Cn1cc(Cl)cn1	Neddylation inh 48 | Neddyl conf active
CCCCN(C)C1=Nc2cccc3cccc1c23	Neddylation inh 39 | Neddyl conf inactive
CCCCC(=O)Nc1cccc(-c2nc3ncccc3o2)c1C	Neddylation inh 38 | Neddyl conf inactive
CC(C)(C)c1ccc(-c2nnc(SCC(=O)Nc3ccc(S(=O)(=O)Nc4nccs4)cc3)n2-c2ccc(Cl)cc2)cc1	none (no result: NadD inh, Neddylation inh)
COc1ccc(C(=O)c2[nH]c(N)c(C(=O)c3c[nH]c4ccccc34)c2-c2ccc(OC)cc2)cc1	none (no result: NadD inh, Neddylation inh)
